# In the library only some 2.4% were active in any assay of this set; here they are far more common.
# A3A deaminase = blocks human APOBEC3A ssDNA deamination; P31941; recombinant A3A, FAM/TAMRA ssDNA deamination fluorescence; inhibition, % at 20 µM; 330,000 compounds, 0.41% hits; AID 493011;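 active = at least 40% inhibition at 20 µM here, with at most 30% in a related deaminase screen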;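 also: plate controls were A3A with DMSO for no effect and wells lacking A3A enzyme for full effect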
# PfG6PD inh = PfG6PD (Plasmodium falciparum) enzyme inhibition | PfGluPho enzyme, NADPH resazurin-diaphorase fluorescence | AID 504690 | inhibition, % at 20 µM | 350,000 compounds, 0.78% hits;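 active = inhibition reaching at least a set limit at 20 µM in the primary screen, cut at about 59% in these data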;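 also: 0% = DMSO wells with substrate and 100% = DMSO wells lacking glucose-6-phosphate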
# PfM18AAP inh-1 = blocks P. falciparum M18 aspartyl aminopeptidase | recombinant PfM18AAP, H-Glu-NHMec fluorogenic cleavage | inhibition, % at 7.35 µM | 290,000 compounds, 1.2% hits | AID 1822;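 active = inhibition above the campaign mean inhibition over all tested compounds plus 3 SD, cut at about 28% in these data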;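 also: 0% = plate median of test compound wells and 100% = 2 mM ZnCl2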
# A3G deaminase = blocks human APOBEC3G single-stranded DNA deamination. Q9HC16. recombinant A3G, ssDNA deamination FAM/TAMRA fluorescence. inhibition, % at 20 µM. 330,000 compounds, 0.28% hits;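 active = inhibition of at least 40% at 20 µM, with no more than 30% in the related APOBEC3A deaminase screen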;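 also: plate controls were DMSO wells with A3G for no effect and wells lacking A3G enzyme for full effect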
# Target sequence (Q9HC16 whole entry, looked up): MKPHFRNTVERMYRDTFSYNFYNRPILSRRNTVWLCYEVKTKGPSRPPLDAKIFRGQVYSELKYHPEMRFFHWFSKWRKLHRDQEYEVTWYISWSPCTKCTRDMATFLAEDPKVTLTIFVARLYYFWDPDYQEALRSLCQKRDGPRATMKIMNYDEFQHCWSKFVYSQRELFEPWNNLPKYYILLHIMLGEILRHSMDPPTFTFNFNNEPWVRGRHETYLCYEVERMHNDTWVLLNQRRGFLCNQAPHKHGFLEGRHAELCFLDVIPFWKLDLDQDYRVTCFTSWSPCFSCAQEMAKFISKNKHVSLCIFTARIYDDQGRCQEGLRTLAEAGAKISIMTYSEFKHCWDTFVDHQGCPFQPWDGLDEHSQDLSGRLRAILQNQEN
# Yeast superoxide = lowers age-related superoxide in aged yeast cells | S. cerevisiae aged cells, superoxide DHE fluorescence; hits give low values | superoxide response (% of plate mean), % at 10 µM | 330,000 compounds, 0.18% hits;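 active = superoxide response under a set limit, about three screen SD below normal, cut at about 65% in these data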;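 also: yeast aged for seven days with compound at 30 °C before DHE staining; 100% = average MFI of all compound-treated wells on the plate with controls excluded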
# PfM18AAP inh-2 = confirmation of Plasmodium falciparum M18 aspartyl aminopeptidase inhibitors | shares compounds with PfM18AAP inh-1 | recombinant PfM18AAP, H-Glu-NHMec fluorogenic cleavage | inhibition, % at 7.35 µM | 2,400 compounds, 28% hits | AID 2170;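 active = mean inhibition over replicate wells above the hit cutoff set for the earlier primary screen, cut at about 29% in these data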;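 also: 0% = median of test compound wells and 100% = 2 mM ZnCl2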
# CTSL1 confirm = Cathepsin L (human) inhibition, confirmation. inhibition, % at 5.96 µM. 2,400 tested, under 10 active. purified cathepsin L1, Z-Leu-Arg-MCA fluorescence. shares compounds with PfM18AAP inh-1;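 active = average inhibition across replicates above the hit cutoff set in the earlier primary screen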;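 also: 0% = median of test compound wells and 100% = Z-Phe-Ala-diazomethylketone 1 µM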
# Target sequence (P07711 whole entry, looked up): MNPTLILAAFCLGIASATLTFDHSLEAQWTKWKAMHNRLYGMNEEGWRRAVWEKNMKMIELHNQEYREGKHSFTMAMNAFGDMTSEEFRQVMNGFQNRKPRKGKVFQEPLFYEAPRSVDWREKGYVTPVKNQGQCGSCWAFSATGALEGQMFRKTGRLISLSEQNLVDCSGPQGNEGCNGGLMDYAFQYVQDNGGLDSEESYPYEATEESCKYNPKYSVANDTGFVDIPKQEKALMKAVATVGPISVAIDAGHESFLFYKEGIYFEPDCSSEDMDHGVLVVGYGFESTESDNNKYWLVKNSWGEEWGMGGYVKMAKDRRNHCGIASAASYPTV
# Active calls of the source: *; x = not tested or not shown.
SMILES,A3A deaminase,PfG6PD inh,PfM18AAP inh-1,A3G deaminase,Yeast superoxide,PfM18AAP inh-2,CTSL1 confirm
O=C(Cc1nnc(NC(=O)c2ccccc2)s1)N/N=C/c1ccc(O)cc1,-5.2,-17.9,-0.8,1.2,103.6,x,x
O=c1[nH]c(=S)[nH]nc1Cc1ccccc1,-4.6,0.9,38.0*,-7.4,111.8,-29.8,-7.1
COc1ccc(/C=N/Nc2ncnc(Cl)c2N)cc1OC,0.0,12.8,35.2*,-6.8,82.9,-44.6,2.3
COc1ccc(-n2c(O)c(/C=N/Nc3nc(C)cc(C)n3)c3ccccc3c2=O)cc1OC,7.9,37.9,34.4*,2.2,98.1,-7.2,-0.1
Cc1noc(C)c1NC(=O)N(C)C[C@H]1Oc2ccc(NC(=O)NC3CCCCC3)cc2C(=O)N([C@H](C)CO)C[C@@H]1C,0.6,-0.8,x,5.7,83.8,x,x
O=C(/C=C/c1ccc(O)c(O)c1)OC1C(O)CC(OC(=O)/C=C/c2ccc(O)c(O)c2)(C(=O)O)CC1O (stereo unspecified),x,14.6,76.5*,x,99.3,64.3*,5.9
O=C(NC(Cc1ccccc1)C(=O)N1CCN(c2ccc(F)cc2)CC1)c1ccccc1 (stereo unspecified),x,11.3,x,x,x,x,x
COC[C@H](NS(=O)(=O)c1ccc(Br)cc1F)[C@@H](O)c1ccccc1,x,-13.2,x,x,x,x,x
COCCN(C(=O)CSc1nnc(-c2cccs2)n1N)c1c(N)n(Cc2ccccc2)c(=O)[nH]c1=O,-3.2,4.6,1.4,-6.3,110.6,x,x
Cc1nn(C)c(-c2n[nH]c(=S)n2-c2ccccc2)c1Cl,-1.4,41.9,32.2*,11.5,101.5,-9.5,-6.5
CC1CCCC2(C1)NC(=S)N(c1ccccc1)N2 (stereo unspecified),-4.9,3.2,6.1,38.6,107.0,x,x
CC(=O)Oc1ccc2c(=O)c(Oc3ccccc3)coc2c1OC(C)=O,15.4,-6.3,32.7*,-0.1,104.5,2.5,-0.4
COCCCNC(=S)NNC(=O)c1cc(Cl)c(O)c(Cl)c1,-4.2,-11.6,47.0*,-5.6,96.6,19.1,4.4
O=C(CSc1nc2ccccc2o1)N/N=C/c1ccc(O)c(O)c1,4.7,10.2,62.2*,3.9,102.4,51.9*,-2.9
COC(=O)COc1c(Cl)cc(C(c2c(C)[nH][nH]c2=O)c2c(C)[nH][nH]c2=O)cc1OC,-0.1,2.0,33.5*,-6.8,92.9,13.1,-0.2
COc1cc2[nH]c(=O)n(CCC(=O)NCCCN3CCN(c4ccccc4F)CC3)c(=O)c2cc1OC,6.1,0.1,2.2,4.8,132.1,x,x
Cc1cc2nnc(SCC(=O)NCC(c3ccccc3)N(C)C)n2c2ccccc12 (stereo unspecified),0.1,-1.0,3.1,-7.6,101.2,x,x
CCc1ccc(C(=O)NNc2ccc(S(N)(=O)=O)cc2)cc1,-2.7,2.7,35.3*,-3.7,115.5,-10.4,0.8
Oc1ccc(Nc2nc(-c3ccc4ccccc4c3)cs2)cc1,-0.3,x,25.0,-7.3,80.7,x,x
CCCCN=Cc1c(C)[nH]n(-c2ccccc2)c1=S,2.1,57.3,50.6*,22.5,103.5,-17.6,1.3
O=C(NC1CCN(Cc2ccc(Cl)cc2)CC1)c1cn(-c2ccccc2)nc1-c1cccnc1,-1.6,5.0,x,-2.6,93.0,x,x
C=CCn1c(Cc2ccccc2)n[nH]c1=S,-1.1,23.9,34.3*,27.6,102.6,-4.5,-1.1
CC(=O)c1sc2nsc(SCCN3CCCCC3)c2c1N,-3.2,43.1,33.2*,19.9,92.9,-40.8,-5.4
Cc1csc2c(SCC(=O)NNS(=O)(=O)c3cccc(C(F)(F)F)c3)ncnc12,-4.3,-12.3,35.7*,-11.1,92.0,-37.7,-4.4
CCOc1ccc(/C=N/Nc2ccc(Cl)nn2)c(O)c1,-4.0,-20.9,35.8*,-5.6,102.5,-30.2,-1.0
SMILES,A3A deaminase,PfG6PD inh,PfM18AAP inh-1,A3G deaminase,Yeast superoxide,PfM18AAP inh-2,CTSL1 confirm
c1ccc(CCCNCCCn2cnc3c(OCc4ccccc4)ncnc32)cc1,x,3.7,x,x,x,x,x
C/C(=N/NC(=O)CNC(=O)C1COc2ccccc2O1)c1ccc2c(c1)OCCO2 (stereo unspecified),2.5,-15.8,-5.5,-0.7,96.1,x,x
CN(Cc1ccc2nsnc2c1)C(=O)C1CCC(=O)N(CCc2ccccc2)C1 (stereo unspecified),x,-4.0,x,x,x,x,x
O=C(CSc1ncn[nH]1)c1cccc([N+](=O)[O-])c1,-1.3,-0.3,43.3*,-2.2,91.7,38.0*,-2.3
CC1CCN(C(=O)CSc2nc3[nH]ncc3c(=O)[nH]2)CC1,10.0,-11.3,33.1*,-0.6,94.8,-25.8,-7.1
CCC(CC)c1nnc(NC(=O)Cc2cccs2)s1,0.4,2.6,39.5*,-6.4,108.4,-33.0,1.5
CC(=O)Nc1cc(C(=O)O)ccc1S(=O)(=O)c1ccc(C)cc1,2.7,-7.8,1.6,-8.1,103.7,x,x
Cc1ccc([C@@H]2C[C@H]3[C@@H](CN2S(=O)(=O)c2ccc(C)cc2)C(=O)C[C@@H](c2ccc(Cl)cc2)N3S(=O)(=O)c2ccccc2C)cc1,x,5.9,x,x,x,x,x
O=C(N/N=C/c1ccc(O)c(O)c1)N/N=C/c1ccc(O)c(O)c1,6.4,25.0,79.7*,3.6,100.4,64.0*,-5.0
CCN(CC)c1ccc2c(c1)CCCN2,0.2,x,32.2*,8.1,101.9,-8.3,-3.9
Cc1ccc(C(=O)Nc2ccc3nc(C)sc3c2)o1,x,17.0,x,x,x,x,x
c1ccc2c(c1)-c1nc3ccccc3cc1C2N1CCCCC1 (stereo unspecified),x,11.9,x,x,x,x,x
CCCCOc1ccc(C(=O)NCC(=O)NC2CCN(Cc3ccccc3)CC2)cc1,11.4,-4.4,0.2,-6.8,86.7,x,x
O=C(NNc1cccc(Cl)n1)Nc1cccc(C(F)(F)F)c1,-1.9,24.5,54.0*,-4.9,98.8,37.0*,0.9
NC(=O)c1ccsc1NC(=O)COC(=O)c1cnccn1,5.4,2.9,x,4.1,125.7,x,x
COc1cc(/C=C/C(=O)O)cc(S(=O)(=O)Nc2ccc3nc(C)sc3c2)c1OC,2.2,35.2,38.1*,-3.7,95.9,-6.4,2.4
Cc1ccc(-c2nn[nH]n2)o1,1.3,-4.7,76.4*,-1.4,120.4,53.5*,0.0
O=[N+]([O-])c1ccccc1C(=Nc1ccccc1)c1c(O)cc(O)cc1O,x,3.9,x,x,x,x,x
O=C(NNc1nc2c(F)cc(F)cc2s1)C1=COCCO1,-3.0,18.2,32.8*,-11.9,95.2,-4.6,-0.2
CCn1c(-c2nn(-c3ccccc3)ccc2=O)n[nH]c1=S,1.5,23.7,4.5,19.6,81.5,x,x
CCOC(=O)c1ccc(NNC(=O)CC)c([N+](=O)[O-])c1,-0.8,6.5,-2.9,-5.8,97.0,x,x
C/C(=N\Nc1ccc([N+](=O)[O-])cc1)c1ccc(N)cc1,x,21.3,33.0*,x,90.1,-18.2,5.5
Cc1cc(SCC(=O)N/N=C/c2ccc(O)c(O)c2)c(C)cc1Br,-1.1,-10.3,54.0*,-3.5,89.0,36.3*,-3.2
CCn1c2ccccc2c2n[nH]c(=S)nc21,-0.5,56.4,7.4,4.1,72.2,x,x
CC(OC(=O)CCNS(=O)(=O)c1ccc(Cl)cc1)C(=O)N(C)Cc1ccccc1 (stereo unspecified),x,6.5,x,x,x,x,x
